# The list is not random: actives were taken first. Their share in the collection is about 13%.
# MARV entry inh = inhibitors of Marburg virus binding or cell entry; Marburg virus pseudotyped entry inhibition, cell reporter; Potency, µM (top dose mostly 37.8 µM), for inactives: at the top dose activity change, negative = inhibition, most hits filed as inhibitors; 1.8% of 300,000 active; calls by dose curve; tested in HEK293 cells; note: potency is the fitted concentration of half-maximal effect; % is set by controls: 0 for no effect and ±100 for the full control effect
# Shiga inhibitor = blocks Shiga toxin action in Vero cells | Vero cells, Shiga toxin protein synthesis inhibition reporter | inhibition, % at 38.7 µM | 9.2% of 290,000 active; in the data active = inhibition mostly above about 28%, no sharp cut-off; inactive = mostly below about 43%; note: 0% is about no effect
# CHX counter = counter-screen hit for Shiga toxin inhibitors, cycloheximide | cell reporter, cycloheximide protein synthesis inhibition counterscreen | max response, % | 12% of 300,000 active | AID 2314; in the data active = max response mostly above about 13%, no sharp cut-off; inactive = mostly below about 14%; note: read at 38.3 µM for the half of the compounds with a filed dose; 0% is about no effect
# LASV entry inh = blocks Lassa virus binding to or entry into cells. Lassa virus pseudotype entry inhibition, cell reporter. Potency, µM (top dose mostly 37.9 µM), without a hit: at the highest dose activity change, negative = inhibition, hits mostly inhibitors. 1.2% of 300,000 active; calls by dose curve; tested in HEK293 cells; note: potency is the fitted concentration of half-maximal effect; % is set by controls: 0 for no effect and ±100 for the full control effect; nearly all actives have a fitted effect of over 50% in size
# HCV inh = inhibitors of hepatitis C virus infection | Huh7.5.1 HCVcc-Cre infection, luciferase reporter, 44 h | 3.4% of 340,000 active | Potency, µM (titrated, usually from 41.8 µM), inactives show top-dose activity change, negative = inhibition, usual class: inhibitors; active = well fitted inhibition curve with a large enough effect; inconclusive = small, poorly fitted or top-dose-only effect, or another doubt; inactive = no such curve, though single readings can be large or run the other way; note: potency is the fitted concentration of half-maximal effect; % is set by controls: 0 for no effect and ±100 for the full control effect
#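 Cells seeded at 1,000/well and cultured 4 h, then compounds added followed by HCVcc-Cre virus (~0.5 moi). After 44 h further culture, luciferase substrate was added, plates held 15 min at room temperature, and luminescence read for 15 sec.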
# FMDV antiviral = blocks foot and mouth disease virus; AID 1159524; 1.2% of 410,000 active; FMDV antiviral cell-based qHTS; Potency, µM (doses to about 57.9 µM), for the others: top-dose activity change, negative = inhibition, usual class: inhibitors; calls by dose curve; tested in HEK293T cells; note: read-out not given here; potency is the fitted concentration of half-maximal effect; % is set by controls: 0 for no effect and ±100 for the full control effect; nearly all actives have a fitted effect of over 45% in size
# An asterisk follows results filed as active; ? = inconclusive; . = not tested or not shown; [ ] = dose if it differs, or a comment.
SMILES,MARV entry inh,Shiga inhibitor,CHX counter,LASV entry inh,HCV inh,FMDV antiviral
Cc1ccc(NC(=O)C2CCCN2C(=O)Oc2ccccc2)cc1C (centres undefined),?,2.8,6.1,5.3%,-6.4%,-19.9%
CCOc1ccc(NC(=O)Cn2nc(-c3ccccc3Cl)n(CC)c2=S)cc1,?,26.9,4.3,-29.2%,?,?
CC(=O)Nc1cccc(NC(=O)c2cccc(OCc3ccccc3)c2)c1,.,17.3,17.3,.,?,?
CCOc1ccccc1N1CCN(C(=O)c2cccs2)CC1,6.2%[46.1 µM],.,-2.7,-21.2%[46.1 µM],7.4%,-20.1%
CNC(=O)COc1ccc(NC(=O)c2ccc(-c3nn(C)c(=O)c4ccccc34)cc2)cc1,-12.8%[46.1 µM],.,.,?,.,-21.2%
N/C(=N\O)c1ccc(NC(=O)c2cccs2)cc1,?,109.2*,58.4*,27.5%,0.0%,27.5%
Cc1ccc(S(=O)(=O)NCC(=O)N/N=C/c2ccc(Cl)cc2)cc1,0.5%,-0.6,-3.0,3.2%,7.6%,5.9%
O=C(NC1=NCCS1)c1cc(Cl)ccc1Cl,.,-3.1,4.5,.,4.8%,6.8%
CN(C)c1ccc(CNC(=O)CCCN2C(=O)c3cccnc3Oc3ccc(Cl)cc32)cc1,.,.,.,-12.9%[46.1 µM],.,-9.5%
CCCCN(CC)C(=S)Nc1ccc2nc(N3CCN(C)CC3)cc(C)c2c1,.,28.4,27.7*,.,?,0.1%
Cc1ccc(C(=O)Nc2nc(-c3ccc4c(c3)OCCO4)cs2)o1,.,.,.,.,.,-29.2%
CCC(C(=O)Nc1cccc(S(=O)(=O)N(C)c2ccccc2)c1)c1ccccc1 (centres undefined),?,.,.,11.2µM*,?,0.0%
CCN(Cc1ccccc1)C(=O)CN1C(=O)COc2ccc(S(=O)(=O)NC3CCCC3)cc21,?,2.1,15.1,3.9%[46.1 µM],-8.8%,22.5%
Cc1ccc(C)c(NC(=O)CN(C)C(=O)c2cccc(-n3cccc3)c2)c1,12.4%,.,.,4.7%,4.6%,-24.4%
Cc1ccc(C(=O)CC(=O)c2ccc(C)cc2O)cc1,?,86.9*,39.2*,3.4%,?,62.1%
Cn1c(=NC(=O)C2=NNC(=O)CC2)sc2ccccc21,-0.2%[46.1 µM],44.5*,27.7*,5.7%,-11.9%,65.6%
Cc1ccccc1OCc1nc2ccc(S(=O)(=O)N3CCOCC3)cc2[nH]1,-6.9%,-16.1,-5.1,-13.9%,-25.4%,-0.9%
O=C(CCc1nnc(CCCCc2ccccc2)o1)NCCc1cccnc1,4.1%[46.1 µM],5.2,-0.3,1.4%,20.2%,7.3%
CC(C)(C)c1ccc(NC(=O)CSc2nnc(-c3n[nH]c4ccccc34)o2)cc1,?,37.3*,26.2,0.7%,-21.9%,?
CC1(C)CSC(=NCCc2ccccc2)N1C(=O)c1ccc(C#N)cc1,-16.3%,-3.4,4.4,?,-0.8%,-1.1%
Cc1cc(NC(=O)CSCC(=O)N(C)Cc2cccc(Cl)c2)no1,5.0%,.,.,0.6%,-11.0%,-18.4%
COc1cc(C2c3c(-c4cc(C)cc(C)c4O)n[nH]c3C(=O)N2CCCO)cc(OC)c1OC (centres undefined),2.8%,-1.4,-3.2,8.2µM*,-10.3%,-17.1%
O=C(CC(=O)c1ccccc1)Nc1cc([N+](=O)[O-])ccc1Cl,0.8%,67.4,15.5*,7.7%,-5.3%,24.5%
COC(=O)Nc1nc2ccc(C(=O)c3ccccc3)cc2[nH]1,.,.,.,.,.,29.2%
Cc1nc(C#N)c(N/N=C/c2cccc(Cl)c2)o1,12.4%,53.7*,35.9*,?,-9.6%[8.37 µM],9.0%
SMILES,MARV entry inh,Shiga inhibitor,CHX counter,LASV entry inh,HCV inh,FMDV antiviral
Cc1cc(O)cc(O[C@H]2OC(CO)[C@H](O)[C@@H](O)[C@H]2O)c1 (some centres undefined),0.7%,-11.6,-0.3,-0.4%,-1.8%[8.37 µM],-5.4%
CC(=O)Nc1ccc(N=Cc2ccc(OCc3ccccc3)cc2)cc1,?,67.7*,35.0*,1.2%,25.2%,15.6%
C/C(CC(=O)NC(C)(C)C)=N\NC(=O)COc1ccc(C)cc1Br,16.3%[46.1 µM],-4.0,18.3,?,18.6%,12.6%
Cn1nccc1C(=O)OCC(=O)Nc1nc(-c2ccccc2)cs1,?,53.7,24.0*,3.0%,4.3%,-8.4%
COc1ccc(/C=N/NC(=O)c2cccnc2)cc1,.,121.0*,31.5*,.,8.4%,39.1%
CNC(=O)C1CC(=O)N(c2ccc(OCC(=O)N3CCCC3)cc2)C1 (centres undefined),5.0%[46.1 µM],-8.7,-7.9,7.4%[46.1 µM],12.9%,2.6%
CC(C)(C)OC(=O)COc1cc(F)ccc1[N+](=O)[O-],.,.,.,.,4.0%,-19.6%
O=C(c1ccc2c(=O)n3c(nc2c1)CCCCC3)N1CCCCC1,1.8%[46.1 µM],-1.2,20.7*,14.7%[46.1 µM],-1.0%,5.8%
CCc1noc(C)c1C(=O)N(C)CC(=O)Nc1ccccc1Br,10.7%,.,.,5.8%,-8.2%,2.9%
Cc1cccnc1CN1CCN(C(=O)CCc2nnc(CCc3ccccc3)o2)CC1,?,73.6*,24.5*,2.5%[46.1 µM],1.7%,17.8%
CC(C)N1CCC(N2CCN(C/C=C/c3ccc(F)cc3)CC2CCO)CC1 (centres undefined),?,8.3,-1.4,?,10µM*,-10.4%
O=C(NCc1ccccc1)C(c1ccccc1)N(C(=O)c1csnn1)c1ccccc1 (centres undefined),?,-3.6,-0.9,-13.1%[46.1 µM],-9.1%,10.1%
Nc1nc(SCC(=O)N2CCCc3ccccc32)n[nH]1,.,.,.,.,6.9%,0.0%
O=C(N/N=C/c1c(Cl)cccc1Cl)c1ccc(F)cc1,26.6%,21.5,3.4,23.8%,?,69.8%
CC(C)(C)n1nc2c(c1NC(=O)c1ccc(C(F)(F)F)cc1)CS(=O)(=O)C2,5.7%,-4.7,-2.3,-9.2%,16.0%,-23.9%
O=C(Nc1ccn(Cc2ccccc2)n1)c1ccc(F)cc1,.,85.0*,45.0*,.,-18.8%,30.6%
O=C(Nc1ccc(F)c(Cl)c1)c1cc(-c2ccco2)on1,4.3%[46.1 µM],61.7*,15.7,-3.1%,-8.5%,91.7%
Cc1cccc(C(O)(C(=O)NNC(=O)CN2CCN(C)CC2)c2cccc(C)c2)c1,?,-13.4,-1.8,19.3%,18.3%,-12.0%
CCOC(=O)C1=C(C)C/C(=N\NC(=O)c2ccccc2O)CC1,.,38.3,23.2*,.,3.2%,13.8%
COc1ccc(C(=O)N(C)C2CCCCC2)cc1OC1CCN(C(C)C)CC1,-0.7%,-20.2,-1.7,19.3%,24.6%,-14.7%
Cc1ccc(C(=O)Cn2cnc3ccccc3c2=O)cc1C,24.1%,104.1*,64.2*,?,-10.0%,36.4%
O=C(Nc1ccc(F)c(Cl)c1)C1CCCC1,-26.9%[46.1 µM],.,.,-2.5%,-3.1%,12.8%
O=C(Nc1nc2ccccc2n1Cc1ccccc1)c1ccco1,?,27.5,25.7*,-21.6%,-22.8%,0.0%
CCN(CC)c1ccc(/C=N/NC(=O)c2ccco2)c(O)c1,.,75.7*,37.5*,.,?,61.6%
CCn1nc(C)c(CN2CCc3c([nH]c4ccccc34)C2c2ccc(F)c(OC)c2)c1C (centres undefined),?,19.4,16.5*,23.1%[46.1 µM],?,-8.6%
C/C(=N\NC(=O)C1(C)CC1(Br)Br)c1ccc(NC(=O)C2CCC2)cc1 (centres undefined),-9.9%,-2.4,-2.3,?,?,?
CCN(CC(=O)Nc1cccc(C(C)=O)c1)S(=O)(=O)c1ccc(OC)cc1,?,-4.8,-4.1,-5.6%,-5.0%,?
